According to PubChem BioAssay:
The source made the active and inactive calls. Unless noted, the rule behind the calls is not given here.

Tests used:
[1] = HepG2 liver cancer cell viability effects, profiling panel, resazurin fluorescence, 24 h, PK04 Diversity Set (AID 1172); details: higher = more signal
[2] = basal S. cerevisiae growth modulation, no modifier, primary screen, OD600, strain BY4716, 24 h, basal condition (AID 1173); details: OD600, 24 h, higher = more signal, called active from +8 up or from −8 down
[3] = MM1S myeloma cell viability, profiling panel, resazurin fluorescence, basal, 24 h, PK04 Diversity Set (AID 1174); details: higher = more signal, called active from +8 up or from −8 down;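 note: MM1S multiple myeloma cell line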
[4] = target: Dihydroorotate dehydrogenase (quinone), mitochondrial (Plasmodium falciparum (isolate 3D7)) (UniProt Q08210); assay: PfDHODH enzyme inhibitors, primary screen, biochemical, C-terminal His tag, absorbance 600 nm (AID 1175); details: DCIP absorbance 600 nm, higher = more signal, called active from +8 up or from −8 down;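 note: recombinant parasite enzyme with a five histidine tag at its C terminus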
[5] = P. aeruginosa biofilm formation inhibitors, primary screen, strain PAO1, LB-PBS medium, absorbance 600 nm (AID 1176); details: P. aeruginosa PAO1 growth/biofilm, A600, 12 h; higher = more signal
[6] = S. cerevisiae RM11-1a growth modifiers, primary screen, strain RM11-1a, OD600, basal, 24 h (AID 1177); details: OD600, 24 h, higher = more signal, called active from +8 up or from −8 down;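 note: cultures grown under basal conditions with no added stressor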
[7] = E. coli acrAB mutant growth effects, primary screen, E. coli filamentation inducers, strain DRC39, OD650, 24 h (AID 1178); details: higher = more signal, called active from +8 up or from −8 down;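 note: growth measured as culture turbidity by optical density at 650 nm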
[8] = E. coli acrAB mutant growth effects, primary screen, E. coli filamentation inducers, strain DRC39, OD650, 48 h (AID 1179);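 note: screen aims at cell division blockers that make cells filament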; details: E. coli DRC39 delta-acrAB growth, higher = more signal, called active from +8 up or from −8 down
[9] = RPMI8226 myeloma cell viability, profiling panel, resazurin fluorescence, basal, 24 h, PK04 Diversity Set (AID 1180); details: higher = more signal;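 note: RPMI8826 multiple myeloma cell line at 5000 cells per well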
[10] = target: E3 ubiquitin-protein ligase XIAP (Homo sapiens) (UniProt P98170); assay: XIAP binders, primary screen, biophysical, small-molecule microarray, fluorescence 635 nm (AID 1181); details: small-molecule microarray binding, higher = more signal;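 note: score merges 667 nm emission and signal to noise over triplicate slides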
[11] = tested on: XIP peptide (Xip251-270) binding; assay: small-molecule binders of XIP peptide, primary screen, biochemical, small-molecule microarray, fluorescence 635/667 nm, 0.1 µg/mL protein (AID 1182); details: fluorescent protein binding, 635 nm, higher = more signal, called active from +8 up or from −8 down
XIP peptide (Xip251-270) = assay: small-molecule binders of XIP peptide, primary screen, biochemical, small-molecule microarray, fluorescence 635/667 nm, 0.5 µg/mL protein (AID 1183); details: small-molecule microarray binding, fluorescence 635 nm; higher = more signal
[12] = Plasmodium falciparum growth inhibition, primary screen, strain 3D7, DAPI fluorescence, 100 nL (AID 1184);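 note: parasites grown inside human red blood cells in medium with human serum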; details: P. falciparum 3D7 growth, 3 d, higher = more signal
[13] = target: Homeobox protein Hox-A13 (Mus musculus) (UniProt Q62424); assay: inhibitors of HoxA13-DNA binding, primary screen, biochemical, fluorescence polarization, labeled oligonucleotide (AID 1185); details: 15 min, higher = more signal, called active from +8 up or from −8 down
[14] = inhibitors of hydroxyurea-induced Chk1 phosphorylation, primary screen, imaging, HeLa, phospho-Chk1 antibody, percent positive cells (AID 1186); details: hydroxyurea-induced phospho-Chk1 immunofluorescence imaging, higher = more signal
[15] = inhibitors of hydroxyurea-induced Chk1 phosphorylation, primary screen, imaging, HeLa, phospho-Chk1 nuclear intensity (AID 1187); details: hydroxyurea-induced phospho-Chk1 immunofluorescence imaging, higher = more signal

Sequence of Homeobox protein Hox-A13 (Mus musculus) (Q62424 whole entry, looked up): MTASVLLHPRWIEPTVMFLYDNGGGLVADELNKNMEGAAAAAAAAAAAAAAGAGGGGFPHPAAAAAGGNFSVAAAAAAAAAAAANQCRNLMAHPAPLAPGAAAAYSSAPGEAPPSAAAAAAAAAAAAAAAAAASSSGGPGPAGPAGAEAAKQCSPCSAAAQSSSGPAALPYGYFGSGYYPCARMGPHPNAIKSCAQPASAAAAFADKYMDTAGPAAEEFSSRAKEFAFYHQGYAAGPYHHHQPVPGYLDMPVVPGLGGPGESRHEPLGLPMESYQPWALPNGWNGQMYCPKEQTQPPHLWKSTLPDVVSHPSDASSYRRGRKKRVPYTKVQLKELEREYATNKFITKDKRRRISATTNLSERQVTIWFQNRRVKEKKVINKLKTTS
Sequence of E3 ubiquitin-protein ligase XIAP (Homo sapiens) (P98170 whole entry, looked up): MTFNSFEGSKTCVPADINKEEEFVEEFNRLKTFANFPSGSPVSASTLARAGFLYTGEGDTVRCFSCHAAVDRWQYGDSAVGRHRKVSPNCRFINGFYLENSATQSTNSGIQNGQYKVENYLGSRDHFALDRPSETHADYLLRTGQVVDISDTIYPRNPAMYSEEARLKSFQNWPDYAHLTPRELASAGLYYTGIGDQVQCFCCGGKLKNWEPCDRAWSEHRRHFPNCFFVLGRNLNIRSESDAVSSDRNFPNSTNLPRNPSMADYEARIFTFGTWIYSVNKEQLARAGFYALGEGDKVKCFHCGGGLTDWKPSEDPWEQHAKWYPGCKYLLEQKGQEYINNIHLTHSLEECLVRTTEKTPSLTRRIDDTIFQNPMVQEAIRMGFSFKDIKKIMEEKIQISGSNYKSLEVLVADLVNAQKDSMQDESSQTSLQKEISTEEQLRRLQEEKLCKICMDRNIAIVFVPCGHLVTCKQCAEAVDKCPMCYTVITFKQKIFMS
Sequence of Dihydroorotate dehydrogenase (quinone), mitochondrial (Plasmodium falciparum (isolate 3D7)) (Q08210 whole entry, looked up): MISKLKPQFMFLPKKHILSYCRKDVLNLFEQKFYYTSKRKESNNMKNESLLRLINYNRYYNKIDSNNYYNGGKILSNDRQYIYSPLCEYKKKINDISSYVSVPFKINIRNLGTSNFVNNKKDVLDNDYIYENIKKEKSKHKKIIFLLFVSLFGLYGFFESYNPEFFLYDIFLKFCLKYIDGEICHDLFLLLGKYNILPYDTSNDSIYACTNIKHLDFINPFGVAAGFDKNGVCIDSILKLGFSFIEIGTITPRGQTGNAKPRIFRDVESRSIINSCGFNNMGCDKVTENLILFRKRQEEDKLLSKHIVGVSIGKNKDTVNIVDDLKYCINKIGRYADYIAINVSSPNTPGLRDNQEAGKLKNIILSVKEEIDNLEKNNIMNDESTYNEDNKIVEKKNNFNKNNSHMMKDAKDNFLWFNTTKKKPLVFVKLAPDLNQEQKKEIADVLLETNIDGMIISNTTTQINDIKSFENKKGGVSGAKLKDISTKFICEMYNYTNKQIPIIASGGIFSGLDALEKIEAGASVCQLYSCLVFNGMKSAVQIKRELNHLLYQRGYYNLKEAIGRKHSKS

Row | Structure (SMILES) | z-score [1] | z-score [2] | z-score [3] | composite z-score [4] | z-score [5] | z-score [6] | z-score [7] | z-score [8] | z-score [9] | composite z-score [10] | composite z-score [11] | composite z-score (XIP peptide (Xip251-270)) | z-score [12] | z-score [13] | z-score [14] | z-score [15]
1 | O=C1N(Cc2ccccc2)c2ccccc2C[C@@]12N=C(c1ccc(OCCCO)cc1)O[C@H]2c1ccccc1 | -0.449 | -1.21 (inactive) | -2.11 (inactive) | 0.318 (inactive) | 2.26 (inactive) | 1.18 (inactive) | 0.0946 (inactive) | -0.928 (inactive) | -1.69 | 0.0918 | 1.85 (inactive) | 0.541 | -2.52 | -5.07 (inactive) | 0.134 (inactive) | 0.553 (inactive)
2 | CC(C)N1CC=CC23O[C@@H]4/C=C\CCCOC(=O)C4[C@H]2C(=O)N(C(C)CO)[C@@H]3C1=O (stereo partly drawn) | 0.876 | -1.69 (inactive) | 0.832 (inactive) | -0.555 (inactive) | 0.0126 (inactive) | 0.14 (inactive) | 1.1 (inactive) | 0.906 (inactive) | 0.734 | -0.102 | -0.0835 (inactive) | 0.0575 | 0.261 | -4.1 (inactive) | -1.36 (inactive) | -0.988 (inactive)
3 | COCCOC(=O)N1C(=O)[C@@]2(c3cc(C#CCCO)ccc31)[C@H](c1ccc(O)cc1)N1[C@H](c3ccccc3)[C@H](c3ccccc3)OC(=O)[C@H]1[C@@H]2C(=O)NC[C@H](O)c1ccccc1 | 1.63 | 0.597 (inactive) | 0.763 (inactive) | 0.612 (inactive) | 1.66 (inactive) | 1.06 (inactive) | 1.04 (inactive) | 1.67 (inactive) | 1.2 | 0.0256 | 0.395 (inactive) | 0.859 | 0.0019 | -2.51 (inactive) | 0.0615 (inactive) | 0.345 (inactive)
4 | CCOC(=O)C[C@H]1[C@H](OC(=O)c2ccc(-c3ccccc3)cc2)[C@@H](NC(=O)C2CCCCC2)c2cc(OCCCO)ccc2N1C(=O)Cc1ccc(OC)cc1 | -0.0995 | 0.857 (inactive) | -0.456 (inactive) | -0.175 (inactive) | 0.55 (inactive) | -0.442 (inactive) | 0.0009 (inactive) | 0.0016 (inactive) | -0.131 | -0.144 | -0.344 (inactive) | -0.355 | -0.0911 | -2.2 (inactive) | -0.0566 (inactive) | 0.295 (inactive)
5 | O=C1O[C@H](c2ccccc2)[C@H](c2ccccc2)N2[C@H]1[C@@H](C(=O)N1CCN(c3ncccn3)CC1)[C@]1(C(=O)Nc3ccc(C#CC4(O)CCCCCC4)cc31)[C@H]2c1ccc(O)cc1 | 0.596 | -0.436 (inactive) | 0.776 (inactive) | 0.0991 (inactive) | 1.05 (inactive) | 1.82 (inactive) | 0.851 (inactive) | 1.31 (inactive) | 0.995 | -0.0663 | 1.48 (inactive) | 0.817 | -0.797 | -1.28 (inactive) | -0.168 (inactive) | -0.101 (inactive)
6 | COc1ccc([Si](C)(C)[C@H]2[C@H](CC(=O)N3CCC[C@H]3CO)O[C@@]3(C(=O)N(Cc4cccc(N5CCCCC5=O)c4)c4ccccc43)[C@@H]2C)cc1 | 0.276 | -0.953 (inactive) | -0.0453 (inactive) | -3.28 (inactive) | -0.234 (inactive) | 0.64 (inactive) | 0.957 (inactive) | 0.965 (inactive) | -0.185 | -0.0126 | 2.57 (inactive) | 0.714 | -1.33 | -3.23 (inactive) | -0.319 (inactive) | 0.519 (inactive)
7 | COC(=O)[C@@]1(Cc2ccc(F)cc2)[C@H]2c3cc(C(=O)N4CCCC4)n(C[C@H](O)CO)c3C[C@H]2CN1C(=O)c1ccccc1 | -0.462 | 0.897 (inactive) | -0.765 (inactive) | -0.323 (inactive) | 0.812 (inactive) | -0.108 (inactive) | -0.645 (inactive) | -0.0414 (inactive) | -0.797 | 0.0811 | 1.17 (inactive) | 0.0592 | -0.534 | -5.57 (inactive) | 0.588 (inactive) | 0.439 (inactive)
8 | CCCCN1CC=CC23O[C@@H]4C=CCCOC(=O)C4[C@H]2C(=O)N(CCO)[C@@H]3C1=O (stereo partly drawn) | 0.551 | -0.0816 (inactive) | 0.309 (inactive) | 0.0051 (inactive) | 0.345 (inactive) | 0.13 (inactive) | -0.323 (inactive) | -0.414 (inactive) | -0.0692 | -0.104 | 0.61 (inactive) | 0.485 | 0.211 | -4.53 (inactive) | -0.307 (inactive) | -0.815 (inactive)
